# Several values for one entry are separate records, joined by “and”; a condition that tells them apart may be missing. Identical values can stand only once. Like-named read-outs stand apart in the source and are kept apart here.
# How the values were obtained:
# CSF1R-autoinhibited = conditions: concentration: 1 μM, replicates: in singlicate, n = 1
# CSF1R = conditions: concentration: 1 μM, replicates: in singlicate, n = 1
# CSK = conditions: concentration: 1 μM, replicates: in singlicate; n = 1
# CSNK1A1L = conditions: concentration: 1 μM, replicates: in singlicate, n = 1
# CSNK1A1 = conditions: concentration: 1 μM, replicates: in singlicate; n = 1
# CSNK1D = conditions: concentration: 1 μM, replicates: in singlicate, n = 1
# CSNK1E = conditions: concentration: 1 μM, replicates: in singlicate, n = 1
# CSNK1G1 = conditions: concentration: 1 μM, replicates: in singlicate, n = 1
# CSNK1G2 = conditions: concentration: 1 μM, replicates: in singlicate; n = 1
# CSNK1G3 = conditions: concentration: 1 μM, replicates: in singlicate, n = 1
# CSNK2A1 = conditions: concentration: 1 μM, replicates: in singlicate, n = 1
# CSNK2A2 = conditions: concentration: 1 μM, replicates: in singlicate, n = 1
# CTK = system: T1, CTK; conditions: concentration: 1 μM, replicates: in singlicate, n = 1
# T1 construct: gene MATK
# DAPK1 = conditions: concentration: 1 μM, replicates: in singlicate, n = 1
# DAPK2 = conditions: concentration: 1 μM, replicates: in singlicate, n = 1
# DAPK3 = conditions: concentration: 1 μM, replicates: in singlicate; n = 1
# DCAMKL1 = system: T2, DCAMKL1; conditions: concentration: 1 μM, replicates: in singlicate, n = 1
# T2 construct: gene DCLK1
# DCAMKL2 = system: T3, DCAMKL2; conditions: concentration: 1 μM, replicates: in singlicate; n = 1
# T3 construct: gene DCLK2
# DCAMKL3 = system: T4, DCAMKL3; conditions: concentration: 1 μM, replicates: in singlicate, n = 1
# T4 construct: gene DCLK3
# DDR1 = conditions: concentration: 1 μM, replicates: in singlicate, n = 1
# 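Note: KINOMEscan kinase panel screen.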
structure (smiles),measurement,setting,value
CC(C)N1CCC(n2cnc(-c3ccc(F)cc3)c2-c2ccnc(N)n2)CC1 [SB-223132],%Inh,CSF1R-autoinhibited,0%
same,%Inh,CSF1R,0%
same,%Inh,CSK,0%
same,%Inh,CSNK1A1L,31%
same,%Inh,CSNK1A1,93.1%
same,%Inh,CSNK1D,96.4%
same,%Inh,CSNK1E,98.8%
same,%Inh,CSNK1G1,2%
same,%Inh,CSNK1G2,3%
same,%Inh,CSNK1G3,6%
same,%Inh,CSNK2A1,0%
same,%Inh,CSNK2A2,0%
same,%Inh,CTK,0%
same,%Inh,DAPK1,26%
same,%Inh,DAPK2,0%
same,%Inh,DAPK3,17%
same,%Inh,DCAMKL1,22%
same,%Inh,DCAMKL2,4%
same,%Inh,DCAMKL3,20%
same,%Inh,DDR1,46%
FC(F)(F)c1ccc(-c2cc(-c3c[nH]nc3-c3ccccn3)ccn2)cc1 [GW599550],%Inh,CSF1R-autoinhibited,33%
same,%Inh,CSF1R,0%
same,%Inh,CSK,0%
same,%Inh,CSNK1A1L,0%
same,%Inh,CSNK1A1,0%
same,%Inh,CSNK1D,48%
same,%Inh,CSNK1E,45%
same,%Inh,CSNK1G1,10%
same,%Inh,CSNK1G2,13%
same,%Inh,CSNK1G3,13%
same,%Inh,CSNK2A1,0%
same,%Inh,CSNK2A2,30%
same,%Inh,CTK,0%
same,%Inh,DAPK1,9%
same,%Inh,DAPK2,16%
same,%Inh,DAPK3,99.2%
same,%Inh,DCAMKL1,10%
same,%Inh,DCAMKL2,16%
same,%Inh,DCAMKL3,0%
same,%Inh,DDR1,0%
COC(=O)c1c(-c2ccccc2)c2cc(Cl)ccc2c(=O)n1Cc1ccc(S(C)(=O)=O)cc1,%Inh,CSF1R-autoinhibited,6%
same,%Inh,CSF1R,23%
same,%Inh,CSK,0%
same,%Inh,CSNK1A1L,0%
same,%Inh,CSNK1A1,21%
same,%Inh,CSNK1D,0%
same,%Inh,CSNK1E,3%
same,%Inh,CSNK1G1,100%
same,%Inh,CSNK1G2,0%
same,%Inh,CSNK1G3,0%
same,%Inh,CSNK2A1,3%
same,%Inh,CSNK2A2,35%
same,%Inh,CTK,3%
same,%Inh,DAPK1,21%
same,%Inh,DAPK2,0%
same,%Inh,DAPK3,0%
same,%Inh,DCAMKL1,5%
same,%Inh,DCAMKL2,1%
same,%Inh,DCAMKL3,4%
same,%Inh,DDR1,51%
Cn1cc(-c2ccc3c(c2)CCN3C(=O)Cc2cccc(C(F)(F)F)c2)c2c(N)ncnc21 [GSK2606414],%Inh,CSF1R-autoinhibited,0%
same,%Inh,CSF1R,6%
same,%Inh,CSK,0%
same,%Inh,CSNK1A1L,14%
same,%Inh,CSNK1A1,0%
same,%Inh,CSNK1D,8%
same,%Inh,CSNK1E,0%
same,%Inh,CSNK1G1,0%
same,%Inh,CSNK1G2,0%
same,%Inh,CSNK1G3,17%
same,%Inh,CSNK2A1,1%
same,%Inh,CSNK2A2,1%
same,%Inh,CTK,18%
same,%Inh,DAPK1,3%
same,%Inh,DAPK2,0%
same,%Inh,DAPK3,89%
same,%Inh,DCAMKL1,8%
same,%Inh,DCAMKL2,0%
same,%Inh,DCAMKL3,0%
same,%Inh,DDR1,99.7%
Oc1ccc2ncnc(Nc3ccc(OCc4ccccc4)cc3)c2c1 [GI262866],%Inh,CSF1R-autoinhibited,0%
same,%Inh,CSF1R,2%
same,%Inh,CSK,0%
same,%Inh,CSNK1A1L,0%
same,%Inh,CSNK1A1,8%
same,%Inh,CSNK1D,4%
same,%Inh,CSNK1E,30%
same,%Inh,CSNK1G1,0%
same,%Inh,CSNK1G2,17%
same,%Inh,CSNK1G3,38%
same,%Inh,CSNK2A1,26%
same,%Inh,CSNK2A2,10%
same,%Inh,CTK,3%
same,%Inh,DAPK1,0%
same,%Inh,DAPK2,0%
same,%Inh,DAPK3,0%
same,%Inh,DCAMKL1,0%
same,%Inh,DCAMKL2,0%
same,%Inh,DCAMKL3,0%
same,%Inh,DDR1,7%
COc1ccc(-c2nc3n(c2-c2ccncc2)CCC3)cc1 [SKF-104493],%Inh,CSF1R-autoinhibited; 1 µM,6% and 9%
same,%Inh,CSF1R; 1 µM,23% and 2%
same,%Inh,CSK,0%
same,%Inh,CSNK1A1L; 1 µM,12% and 0%
same,%Inh,CSNK1A1,0%
same,%Inh,CSNK1D; 1 µM,40% and 18%
same,%Inh,CSNK1E; 1 µM,22% and 7%
same,%Inh,CSNK1G1; 1 µM,0% and 13%
same,%Inh,CSNK1G2,0%
same,%Inh,CSNK1G3; 1 µM,6% and 14%
same,%Inh,CSNK2A1; 1 µM,0% and 2%
same,%Inh,CSNK2A2; 1 µM,13% and 15%
same,%Inh,CTK; 1 µM,25% and 0%
same,%Inh,DAPK1; 1 µM,82% and 21%
same,%Inh,DAPK2; 1 µM,0% and 6%
same,%Inh,DAPK3,0%
same,%Inh,DCAMKL1; 1 µM,21% and 0%
same,%Inh,DCAMKL2,0%
same,%Inh,DCAMKL3; 1 µM,0% and 18%
same,%Inh,DDR1; 1 µM,33% and 67%
CCn1c(-c2ccncc2)nc2cnccc21 [SB-735216],%Inh,CSF1R-autoinhibited,47%
same,%Inh,CSF1R,2%
same,%Inh,CSK,0%
same,%Inh,CSNK1A1L,10%
same,%Inh,CSNK1A1,22%
same,%Inh,CSNK1D,8%
same,%Inh,CSNK1E,0%
same,%Inh,CSNK1G1,6%
same,%Inh,CSNK1G2,0%
same,%Inh,CSNK1G3,4%
same,%Inh,CSNK2A1,18%
same,%Inh,CSNK2A2,0%
same,%Inh,CTK,11%
same,%Inh,DAPK1,1%
same,%Inh,DAPK2,0%
same,%Inh,DAPK3,0%
same,%Inh,DCAMKL1,8%
same,%Inh,DCAMKL2,0%
same,%Inh,DCAMKL3,0%
same,%Inh,DDR1,0%
Cc1ccc(O)cc1Nc1cc(C(F)(F)F)nc2ccc(-c3ccncc3)cc12 [GW630823],%Inh,CSF1R-autoinhibited,0%
same,%Inh,CSF1R,3%
same,%Inh,CSK,0%
same,%Inh,CSNK1A1L,23%
same,%Inh,CSNK1A1,4%
same,%Inh,CSNK1D,15%
same,%Inh,CSNK1E,0%
same,%Inh,CSNK1G1,6%
same,%Inh,CSNK1G2,1%
same,%Inh,CSNK1G3,5%
same,%Inh,CSNK2A1,0%
same,%Inh,CSNK2A2,2%
same,%Inh,CTK,2%
same,%Inh,DAPK1,16%
same,%Inh,DAPK2,17%
same,%Inh,DAPK3,11%
same,%Inh,DCAMKL1,25%
same,%Inh,DCAMKL2,0%
same,%Inh,DCAMKL3,15%
same,%Inh,DDR1,40%
FC(F)(F)c1ccc(-c2nn3ncccc3c2-c2ccnc(Nc3cccc(C(F)(F)F)c3)n2)cc1 [GW828205],%Inh,CSF1R-autoinhibited,0%
same,%Inh,CSF1R,0%
same,%Inh,CSK,0%
same,%Inh,CSNK1A1L,5%
same,%Inh,CSNK1A1,30%
same,%Inh,CSNK1D,24%
same,%Inh,CSNK1E,17%
same,%Inh,CSNK1G1,2%
same,%Inh,CSNK1G2,3%
same,%Inh,CSNK1G3,2%
same,%Inh,CSNK2A1,0%
same,%Inh,CSNK2A2,0%
same,%Inh,CTK,0%
same,%Inh,DAPK1,0%
same,%Inh,DAPK2,0%
same,%Inh,DAPK3,1%
same,%Inh,DCAMKL1,34%
same,%Inh,DCAMKL2,0%
same,%Inh,DCAMKL3,22%
same,%Inh,DDR1,86%
COc1ccc(-c2oc3ncnc(N)c3c2-c2ccc(OC)cc2)cc1 [SB-589132],%Inh,CSF1R-autoinhibited,70%
same,%Inh,CSF1R,61%
same,%Inh,CSK,0%
same,%Inh,CSNK1A1L,12%
same,%Inh,CSNK1A1,0%
same,%Inh,CSNK1D,11%
same,%Inh,CSNK1E,43%
same,%Inh,CSNK1G1,0%
same,%Inh,CSNK1G2,0%
same,%Inh,CSNK1G3,12%
same,%Inh,CSNK2A1,30%
same,%Inh,CSNK2A2,40%
same,%Inh,CTK,0%
same,%Inh,DAPK1,0%
same,%Inh,DAPK2,0%
same,%Inh,DAPK3,37%
same,%Inh,DCAMKL1,14%
same,%Inh,DCAMKL2,7%
same,%Inh,DCAMKL3,36%
same,%Inh,DDR1,94.6%

# From PMC5540273 (PLoS ONE, 2017)
